Data on 13 molecules can be found in PubChem BioAssay (NCATS).

“And” between values parts separate entries of the source, which are not always exact repeats. Equal values may be shown once. Inconclusive results are not listed. Where a structure was tested more than once in an assay, its records may differ in their call. The source made the active and inactive calls. Unless noted, the call rests on the fitted dose curve; in most records, active means well fitted curve in the direction sought with a large enough effect; inconclusive means small, poorly fitted or top-dose-only effect, or another doubt; inactive means no such curve, though single readings can be large; an effect the other way counts as inactive or inconclusive.

A short description of assay [1]: Natriuretic polypeptide receptor (hNpr1) antagonism - Pilot counterscreen GloSensor control cell line (AID 1347045; calls by dose curve; further: series mostly up to about 38 µM). Put shortly: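 HEK293 cGMP-sensor cells; 2% GloSensor reagent 2 h RT; LOPAC compounds in 1:5 titrations 30-50 min; 50 uM SNP 20 min; luminescence pre-read and post-read.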
On the technique in general: Counterscreens check selectivity or assay interference.

For assay [2], the target named is Atrial natriuretic peptide receptor 1 (Homo sapiens) (UniProt P16066). Nature of the assay: Natriuretic polypeptide receptor (hNpr1) antagonism - Pilot screen (AID 1347049; calls by dose curve;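 further: HEK293 cells with hNpr1 and GloSensor cGMP luciferase stimulated by 0.1 nM hNppA; agonist-evoked cGMP luminescence read 20 min after hNppA addition; series mostly up to about 58 µM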). Put shortly: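 Receptor antagonism read as cGMP-dependent luminescence in hNpr1/pGS-40F HEK293 cells: pre-read after 30 min compound exposure, post-read 20 min after hNppA agonist at 0.1 nM final, all at room temperature, protected from light; A-71915 titration as control.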
Chain of Atrial natriuretic peptide receptor 1 (Homo sapiens) (P16066 whole entry, looked up): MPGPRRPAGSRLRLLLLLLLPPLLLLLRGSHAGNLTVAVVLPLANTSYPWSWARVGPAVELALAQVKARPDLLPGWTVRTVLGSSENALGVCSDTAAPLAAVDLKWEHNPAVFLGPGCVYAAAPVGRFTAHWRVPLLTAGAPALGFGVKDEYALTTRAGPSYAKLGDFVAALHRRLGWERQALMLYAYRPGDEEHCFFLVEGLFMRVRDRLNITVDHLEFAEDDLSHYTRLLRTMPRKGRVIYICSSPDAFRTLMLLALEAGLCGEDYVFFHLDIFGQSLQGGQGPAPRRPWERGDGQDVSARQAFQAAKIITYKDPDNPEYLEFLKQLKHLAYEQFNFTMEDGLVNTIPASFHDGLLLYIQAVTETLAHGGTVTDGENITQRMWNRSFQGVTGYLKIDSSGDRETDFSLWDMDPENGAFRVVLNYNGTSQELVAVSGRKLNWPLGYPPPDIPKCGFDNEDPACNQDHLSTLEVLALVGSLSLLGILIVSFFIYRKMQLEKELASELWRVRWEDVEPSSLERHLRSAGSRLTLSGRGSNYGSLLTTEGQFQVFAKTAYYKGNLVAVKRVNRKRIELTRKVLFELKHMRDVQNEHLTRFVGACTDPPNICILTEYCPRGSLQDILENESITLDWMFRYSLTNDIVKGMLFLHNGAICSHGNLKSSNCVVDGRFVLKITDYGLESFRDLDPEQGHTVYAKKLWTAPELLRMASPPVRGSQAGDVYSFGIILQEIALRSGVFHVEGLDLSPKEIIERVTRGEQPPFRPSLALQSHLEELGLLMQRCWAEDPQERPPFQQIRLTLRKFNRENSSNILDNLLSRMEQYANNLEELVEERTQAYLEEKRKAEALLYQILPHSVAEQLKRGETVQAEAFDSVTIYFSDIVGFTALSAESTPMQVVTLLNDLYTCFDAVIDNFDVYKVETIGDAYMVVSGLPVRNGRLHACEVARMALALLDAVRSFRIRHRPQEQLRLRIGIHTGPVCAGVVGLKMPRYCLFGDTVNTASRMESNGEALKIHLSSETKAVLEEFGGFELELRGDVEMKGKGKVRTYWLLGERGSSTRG

The target of assay [3] is Atrial natriuretic peptide receptor 2 (Homo sapiens) (UniProt P20594). The experiment in a line: Natriuretic polypeptide receptor (hNpr2) antagonism - Pilot subtype selectivity assay (AID 1347050; calls by dose curve). The essentials: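 Antagonist mode: compounds (LOPAC1280, seven 1:5 dilutions) added 30 min before 1 nM hNppC stimulation of hNpr2-HEK293 cGMP-sensor cells; luminescence read before and 20 min after agonist at ambient temperature.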
Chain of Atrial natriuretic peptide receptor 2 (Homo sapiens) (P20594 whole entry, looked up): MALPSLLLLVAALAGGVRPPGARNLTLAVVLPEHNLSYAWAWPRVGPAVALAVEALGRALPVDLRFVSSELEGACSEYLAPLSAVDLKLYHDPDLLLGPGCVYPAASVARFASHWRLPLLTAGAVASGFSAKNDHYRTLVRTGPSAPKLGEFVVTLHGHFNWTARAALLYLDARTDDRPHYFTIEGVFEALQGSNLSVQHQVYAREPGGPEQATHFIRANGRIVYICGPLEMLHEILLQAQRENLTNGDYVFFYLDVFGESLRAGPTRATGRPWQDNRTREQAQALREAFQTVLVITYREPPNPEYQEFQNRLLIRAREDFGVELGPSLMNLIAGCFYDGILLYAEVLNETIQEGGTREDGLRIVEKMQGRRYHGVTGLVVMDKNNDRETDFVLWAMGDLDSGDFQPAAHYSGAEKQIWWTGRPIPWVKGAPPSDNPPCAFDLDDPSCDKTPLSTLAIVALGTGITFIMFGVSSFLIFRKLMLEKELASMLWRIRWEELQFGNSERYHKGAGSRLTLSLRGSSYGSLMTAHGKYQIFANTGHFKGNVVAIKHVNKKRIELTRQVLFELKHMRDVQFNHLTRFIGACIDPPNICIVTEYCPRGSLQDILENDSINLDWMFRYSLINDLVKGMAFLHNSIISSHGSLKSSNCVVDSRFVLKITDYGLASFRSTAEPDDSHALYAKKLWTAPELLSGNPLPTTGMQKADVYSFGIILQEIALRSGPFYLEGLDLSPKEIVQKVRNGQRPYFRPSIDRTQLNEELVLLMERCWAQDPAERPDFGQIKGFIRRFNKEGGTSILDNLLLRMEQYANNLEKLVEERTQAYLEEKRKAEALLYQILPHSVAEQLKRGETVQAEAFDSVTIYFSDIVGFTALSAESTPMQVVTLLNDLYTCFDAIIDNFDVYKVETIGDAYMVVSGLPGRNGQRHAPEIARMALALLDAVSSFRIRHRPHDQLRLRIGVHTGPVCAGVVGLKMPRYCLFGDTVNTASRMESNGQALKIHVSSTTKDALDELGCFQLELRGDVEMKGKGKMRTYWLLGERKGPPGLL

Assay [4] can be described thus: NS1 protein of Zika virus - qHTS assay to identify small molecule inhibitors in human HEK 293 cells (AID 1347053). Further: nearly all actives have a fitted effect of over 55% in size. Further: potency means the concentration at half of the fitted maximal effect. Put shortly: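 Read-out is a two-antibody TR-FRET for ZIKV NS1, normalized between uninfected cells and infected cells. Compound added 1 h before MR766 infection at MOI 0.5; human HEK 293 cells incubated 24 h, 37 C.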
(In general: In qHTS, concentration-response curves come from the screen itself.)

Assay [5] addresses T1, Tyrosine-protein phosphatase non-receptor type substrate 1 (Homo sapiens) + Leukocyte surface antigen CD47 (Homo sapiens) (UniProt P78324+Q08722). Nature of the assay: CD47-SIRPalpha protein protein interaction - LANCE assay qHTS validation (AID 1347057; active means well fitted curve in the direction sought with a large enough effect in the signal ratio, with a control signal flat, not every such curve was filed as active; the % refers to the signal ratio; further: series mostly up to about 38 µM). Put shortly:
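Inhibition of soluble CD47/SIRPalpha ectodomain association by titrated compounds, measured as 665/615 nm time-resolved FRET ratio after sequential 30 min room-temperature incubations.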
Background: TR-FRET usually uses a lanthanide donor and a delayed reading to cut background.

For assay [6], the target named is T1, Tyrosine-protein phosphatase non-receptor type substrate 1 (Homo sapiens) + Leukocyte surface antigen CD47 (Homo sapiens). The experiment in a line: CD47-SIRPalpha protein protein interaction - HTRF assay qHTS validation (AID 1347058; active means well fitted curve in the direction sought with a large enough effect in the signal ratio, not every such curve was filed as active; the % refers to the signal ratio; further: series mostly up to about 38 µM). Put shortly:
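Soluble extracellular domains (6His-CD47, Avi-tag-biotinylated SIRPalpha) in PBS pH 7.4 with 0.05% IGEPAL CA-630. Compounds were preincubated 30 min at RT with CD47 and anti-His-Eu, then SIRPalpha and SAV-XL665 were added. TR-FRET 665/615 ratio.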

Assay [7] shares this target. The experiment in a line: CD47-SIRPalpha protein protein interaction - Alpha assay qHTS validation (AID 1347059).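 Further: bead proximity luminescence from CD47 binding SIRPalpha after compound preincubation with SIRPalpha.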 The essentials: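 AlphaScreen signal between CD47-His (12.5 nM) and biotin-SIRPalpha (25 nM) soluble extracellular domains, bead-captured via Ni-NTA and streptavidin. Compounds, in 7-point titrations, met SIRPalpha 30 min before CD47; PBS pH 7.4 with 0.05% IGEPAL.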

Assay [8] deals with Parathyroid hormone/parathyroid hormone-related peptide receptor (Homo sapiens) (UniProt Q03431). Nature of the assay: qHTS for PTHR1 Agonists: Optimization Screen against the NCGC LOPAC library (AID 1347079).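 Further: GloSensor cAMP luminescence in HEK-293 GP2 cells expressing human PTHR1 with IBMX.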 The essentials:
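Signal increase flags agonism. GP2 cells, derived from HEK-293, express human PTHR1 and a GloSensor cAMP construct.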

Assay [9] is described as follows: qHTS for Inhibitors of the Functional Ribonucleoprotein Complex (vRNP) of Lassa (LASV) Arenavirus: Viability assay - alamar blue signal for LASV Primary Screen (AID 1347083; calls by dose curve; tested in HEK293 reporter line; further: nearly all actives have a fitted effect of over 80% in size; further: potency means the concentration at half of the fitted maximal effect).
The nature of assay [10]: qHTS for Inhibitors of the Functional Ribonucleoprotein Complex (vRNP) of Lymphocytic Choriomeningitis Arenaviruses (LCMV): Viability assay - alamar blue signal for LCMV Primary Screen (AID 1347085; calls by dose curve; tested in HEK293 reporter line; further: nearly all actives have a fitted effect of over 80% in size; further: potency means the concentration at half of the fitted maximal effect).
The nature of assay [11]: qHTS of pediatric cancer cell lines to identify multiple opportunities for drug repurposing: Primary screen for TC32 cells (AID 1347089). Further: nearly all actives have a fitted effect of over 60% in size. Further: potency means the concentration at half of the fitted maximal effect. Put shortly: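 In the primary qHTS, MIPE compounds were tested at 11 concentrations (0.78 nM to 46 µM) and NPC compounds at 8 (0.59 nM to 46 µM) on TC32 cells for 48 h. CellTiter-Glo luminescence gave viability.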
Assay [12] in a line: qHTS of pediatric cancer cell lines to identify multiple opportunities for drug repurposing: Primary screen for DAOY cells (AID 1347090). Further: nearly all actives have a fitted effect of over 55% in size. Further: potency means the concentration at half of the fitted maximal effect. Put shortly:
(§1)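 Cell viability, CellTiter-Glo luminescence; 500-1,000 cells/well, 8- or 11-point titration, 48 h compound exposure at 37 degrees C, 5% CO2. Controls: DMSO neutral, bortezomib 2.3 µM final as positive.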

A short description of assay [13]: qHTS of pediatric cancer cell lines to identify multiple opportunities for drug repurposing: Primary screen for SJ-GBM2 cells (AID 1347091). Further: potency means the concentration at half of the fitted maximal effect. The essentials: as §1
Assay [14] in a line: qHTS of pediatric cancer cell lines to identify multiple opportunities for drug repurposing: Primary screen for A673 cells (AID 1347092). Further: nearly all actives have a fitted effect of over 45% in size. Further: potency means the concentration at half of the fitted maximal effect. The essentials:
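48 h compound exposure, A673, 500-1,000 cells/well, 37 degrees C/5% CO2. MIPE: 11-point, 0.78 nM-46 µM; NPC: 8-point, 0.59 nM-46 µM (final). Readout CellTiter-Glo luminescence after 15 min RT.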

Assay [15] is described as follows: qHTS for Inhibitors of the Functional Ribonucleoprotein Complex (vRNP) of Lassa (LASV) Arenavirus: LASV Primary Screen - GLuc reporter signal (AID 1347082; calls by dose curve; tested in HEK293 reporter line; further: series mostly up to about 57 µM; nearly all actives have a fitted effect of over 60% in size).
Assay [16] addresses Nucleoprotein (Lymphocytic choriomeningitis virus (strain Armstrong)) (UniProt P09992). The experiment in a line: qHTS for Inhibitors of the Functional Ribonucleoprotein Complex (vRNP) of Lymphocytic Choriomeningitis Arenaviruses (LCMV): LCMV Primary Screen - GLuc reporter signal (AID 1347086; calls by dose curve; further: series mostly up to about 57 µM; nearly all actives have a fitted effect of over 70% in size).
The nature of assay [17]: qHTS of pediatric cancer cell lines to identify multiple opportunities for drug repurposing: Primary screen for SK-N-MC cells (AID 1347093). Further: series mostly up to about 46 µM. Put shortly:
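Metabolically active cells were quantified by ATP-dependent luminescence (CellTiter-Glo, 15 min at room temperature) following 48 h treatment. Cells had been plated at 500-1,000 per well and settled for 5 h beforehand.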

Assay [18] can be described thus: P-glycoprotein substrates identified in KB-8-5-11 adenocarcinoma cell line, qHTS therapeutic library screen (AID 1346987). Further: nearly all actives have a fitted effect of over 65% in size. Further: potency means the concentration at half of the fitted maximal effect. Put shortly: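 In this qHTS, P-gp-rich KB-8-5-11 cells received library compounds across a concentration range. Viability was quantified by luminescence after 72 h at 37 degree C.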

Chain of Nucleoprotein (Lymphocytic choriomeningitis virus (strain Armstrong)) (P09992 whole entry, looked up): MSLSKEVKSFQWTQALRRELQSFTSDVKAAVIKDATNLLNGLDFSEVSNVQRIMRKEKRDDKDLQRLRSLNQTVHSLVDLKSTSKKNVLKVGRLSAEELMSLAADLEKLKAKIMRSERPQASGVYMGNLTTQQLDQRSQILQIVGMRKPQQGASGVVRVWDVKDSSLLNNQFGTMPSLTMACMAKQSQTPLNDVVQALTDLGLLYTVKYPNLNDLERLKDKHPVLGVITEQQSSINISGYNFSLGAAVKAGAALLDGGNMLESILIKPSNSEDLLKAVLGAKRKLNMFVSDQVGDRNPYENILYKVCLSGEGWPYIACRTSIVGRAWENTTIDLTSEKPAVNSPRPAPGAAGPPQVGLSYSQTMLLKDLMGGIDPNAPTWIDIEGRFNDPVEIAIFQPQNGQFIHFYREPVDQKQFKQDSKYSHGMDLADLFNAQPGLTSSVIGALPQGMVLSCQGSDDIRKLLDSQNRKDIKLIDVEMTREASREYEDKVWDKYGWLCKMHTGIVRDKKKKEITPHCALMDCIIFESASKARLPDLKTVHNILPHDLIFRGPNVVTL
T1 sequence (P78324 whole entry, looked up, the tested form may be a part): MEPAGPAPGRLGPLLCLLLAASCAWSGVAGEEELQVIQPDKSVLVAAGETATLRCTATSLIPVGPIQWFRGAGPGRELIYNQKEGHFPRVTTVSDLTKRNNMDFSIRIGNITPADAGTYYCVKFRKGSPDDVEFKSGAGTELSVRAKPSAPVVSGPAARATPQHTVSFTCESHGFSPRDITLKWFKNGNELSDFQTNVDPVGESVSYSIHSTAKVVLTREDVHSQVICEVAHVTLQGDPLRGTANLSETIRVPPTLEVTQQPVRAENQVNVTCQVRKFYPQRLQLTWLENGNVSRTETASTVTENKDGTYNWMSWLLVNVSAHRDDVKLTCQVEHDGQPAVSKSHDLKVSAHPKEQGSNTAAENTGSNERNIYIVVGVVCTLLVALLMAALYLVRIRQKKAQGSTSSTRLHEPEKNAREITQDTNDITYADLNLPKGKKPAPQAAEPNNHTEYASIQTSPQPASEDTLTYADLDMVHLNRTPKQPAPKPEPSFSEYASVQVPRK
T1 sequence (Q08722 whole entry, looked up, the tested form may be a part): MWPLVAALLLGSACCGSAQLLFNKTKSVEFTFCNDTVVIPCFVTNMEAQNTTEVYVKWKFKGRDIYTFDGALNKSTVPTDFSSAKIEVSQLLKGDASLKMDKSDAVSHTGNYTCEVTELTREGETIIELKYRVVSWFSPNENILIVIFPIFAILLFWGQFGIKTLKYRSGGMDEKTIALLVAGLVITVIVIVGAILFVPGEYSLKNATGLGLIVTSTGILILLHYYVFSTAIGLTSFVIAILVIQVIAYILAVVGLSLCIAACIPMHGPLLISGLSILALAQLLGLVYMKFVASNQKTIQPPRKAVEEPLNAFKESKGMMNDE
Chain of Parathyroid hormone/parathyroid hormone-related peptide receptor (Homo sapiens) (Q03431 whole entry, looked up): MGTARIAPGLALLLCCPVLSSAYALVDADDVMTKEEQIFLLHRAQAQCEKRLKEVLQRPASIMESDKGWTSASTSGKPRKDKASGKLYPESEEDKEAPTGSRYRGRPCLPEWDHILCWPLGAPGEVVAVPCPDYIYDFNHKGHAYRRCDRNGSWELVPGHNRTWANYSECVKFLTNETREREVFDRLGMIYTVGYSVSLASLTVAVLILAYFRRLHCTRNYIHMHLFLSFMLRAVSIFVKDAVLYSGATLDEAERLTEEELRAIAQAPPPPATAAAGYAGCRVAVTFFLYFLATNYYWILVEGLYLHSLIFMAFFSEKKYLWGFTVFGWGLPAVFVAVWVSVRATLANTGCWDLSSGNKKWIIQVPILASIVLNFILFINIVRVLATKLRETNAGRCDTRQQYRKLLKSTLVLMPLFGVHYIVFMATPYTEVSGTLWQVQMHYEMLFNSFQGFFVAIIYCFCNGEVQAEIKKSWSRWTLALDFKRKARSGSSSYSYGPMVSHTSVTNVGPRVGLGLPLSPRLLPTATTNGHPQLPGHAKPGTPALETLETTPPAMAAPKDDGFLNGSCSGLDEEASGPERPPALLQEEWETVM

Consider `C[C@@H]1O[C@@H](O[C@H]2C[C@@H](O)[C@]3(CO)[C@H]4[C@H](O)C[C@]5(C)[C@@H](C6=CC(=O)OC6)CC[C@]5(O)[C@@H]4CC[C@]3(O)C2)[C@H](O)[C@H](O)[C@H]1O`, for which the Potency result in [1], in [2] and in [3] was “inactive” throughout. The Potency is 13.2 nM (active) and inactive in [4]; 109 nM (active) and 44.7 nM (active) in assay [9]; 122 nM (active) and 89.1 nM (active) in [10]; 131 nM (active) and 93.8 nM (active) in assay [11]; 29.6 nM (active) and 53.1 nM (active) in assay [12]; 18.7 nM (active) and 75 nM (active) in assay [13]. For the same molecule, the Potency in assay [14] is 46.9 nM (active) and 66.8 nM (active). Moreover, the outcome in assay [5], in assay [6], in assay [7] and in assay [8] was inactive.
Consider `CCC(COC(=O)c1cc(OC)c(OC)c(OC)c1)(c1ccccc1)N(C)C` (stereo not given), for which the Potency entry in assay [4], in assay [15], in assay [9], in assay [10], in assay [16] and in assay [11] was “inactive” throughout. Besides, the Potency result in assay [12], in [14] and in assay [17] was “inactive” each time.
For the molecule `CC(=O)[C@H]1CC[C@H]2[C@@H]3CC[C@H]4C[C@H](O)CC[C@]4(C)[C@H]3C(=O)C[C@]12C`, the Potency entry in [1], in assay [2], in assay [3], in [4], in [15] and in assay [9] was “inactive” throughout. For the same molecule, the Potency entry in assay [10], in [16], in assay [11], in assay [12], in [13] and in assay [14] was “inactive” each time. For the same molecule, the Potency result in assay [17] is “inactive”. Moreover, the result in assay [5], in assay [6], in assay [7] and in assay [8] was inactive.
`C=CCN1CC[C@]23c4c5ccc(O)c4O[C@H]2C(=O)CC[C@@]3(O)[C@H]1C5`: the Potency entry in [18], in assay [4], in assay [15], in assay [9], in [16] and in assay [11] was “inactive” in each case. In addition, the Potency result in [12] and in assay [14] was “inactive” throughout.
Consider `COC(=O)C1=C(C)NC(C)=C(C(=O)OCCN(C)Cc2ccccc2)C1c1cccc([N+](=O)[O-])c1` (stereo not given), for which the Potency entry in assay [15] was “inactive”.
Consider `CC[C@@H](CO)NC(=O)[C@@H]1C=C2c3cccc4[nH]cc(c34)C[C@H]2N(C)C1`, for which the Potency result in assay [2], in assay [3], in [4], in [15], in [9] and in assay [10] was “inactive” in each case. Moreover, the Potency result in assay [16], in assay [11], in assay [12], in [13] and in assay [14] was “inactive” throughout. For the same molecule, the outcome in assay [8] was inactive.
Turning to `CNC(=O)c1ccc(N2C(=S)N(c3ccc(C#N)c(C(F)(F)F)c3)C(=O)C23CCC3)cc1F`, the Potency result in assay [18], in assay [4], in assay [15], in [9], in [10] and in [11] was “inactive” throughout. The Potency entry in assay [13] was “inactive”. Also, the Potency in assay [12] was 3.72 µM (active); in assay [14] it was 18.7 µM (active).
For the molecule `O=P1(NCCCl)OCCCN1CCCl` (stereo not given), the Potency in [18] is 10.5 µM (active). In addition, the Potency result in [4], in [15], in assay [9], in assay [10], in [16] and in assay [11] was “inactive” in each case. In addition, the Potency result in [12] and in assay [17] was “inactive” each time.
As to `O=c1[nH]cc(F)c(=O)[nH]1`, the Potency result in [15] and in [9] was “inactive” throughout.
In the case of `COC(=O)Nc1nc2ccc(C(=O)c3cccs3)cc2[nH]1`, the Potency entry in assay [15] was “inactive”. Besides, the Potency in assay [9] was 54.4 nM (active); in assay [10] it was 27.3 nM (active).
The like results for `CC(=O)O[C@@]12CO[C@@H]1C[C@H](O)[C@@]1(C)C(=O)[C@H](O)C3=C(C)[C@@H](OC(=O)[C@H](O)[C@@H](NC(=O)OC(C)(C)C)c4ccccc4)C[C@@](O)([C@@H](OC(=O)c4ccccc4)[C@H]21)C3(C)C` were, in that order, “inactive”, “inactive” and “inactive”.
Regarding `CCCNCC(O)COc1ccccc1C(=O)CCc1ccccc1` (stereo not given), the Potency entry in [15], in assay [9], in [10] and in assay [16] was “inactive” each time.
For the molecule `Cc1ccccc1N1C(=O)c2cc(S(N)(=O)=O)c(Cl)cc2NC1C` (stereo not given), the Potency entry in [15], in assay [9], in assay [10] and in [16] was “inactive” in each case.
